Here are results for 21 molecules from PubChem BioAssay (NCI).

Structures are written as SMILES. About 79,000 compounds went through this panel and 15% of them were active in at least one assay; those are over-represented in the sample as a whole. Values without a mark were called inactive. Active and inactive are the calls of the source. Rule as the data show it: active = growth inhibition above about 70%; inactive = the rest.

Assay [1] can be described thus: NCI Yeast Anticancer Drug Screen. Data for the rad50 strain (AID 155).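 Also: 0% = growth of vehicle-only cultures of the same strain.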 The conditions noted are these: S. cerevisiae rad50 strain growth inhibition; at 50.0 µM; active compounds read high. Summed up: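 Cells are treated with compound, grown, and their growth is then scored against vehicle-only cultures of the same repair-deficient yeast strain.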
Assay [2] is described as follows: NCI Yeast Anticancer Drug Screen. Data for the mec2-1 strain (AID 157). The conditions noted are these: S. cerevisiae mec2-1 strain, at 50.0 µM, active compounds read high. In a few lines:
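mec2-1 yeast strain, carrying an alteration in DNA damage repair or cell cycle control, was exposed to compounds; growth inhibition was measured relative to vehicle-treated controls.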

Assay [3] in a line: NCI Yeast Anticancer Drug Screen. Data for the sgs1 mgt1 strain (AID 161).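 Also: 0% = growth of cultures given vehicle only.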 The note with it: S. cerevisiae sgs1 mgt1 strain, at 50.0 µM, active compounds read high. In a few lines:
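This yeast growth screen uses a strain with defined DNA-repair lesions; compound-treated growth is compared with vehicle-treated growth.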

A short description of assay [4]: NCI Yeast Anticancer Drug Screen. Data for the cln2 rad14 strain (AID 165).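 Also: 0% = growth equal to vehicle treated cultures.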 The conditions noted are these: S. cerevisiae cln2 rad14 strain, at 50.0 µM, active compounds read high. Summed up:
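Yeast carrying cln2 and rad14 alterations (cell cycle control and DNA damage repair) were exposed to compounds. Growth inhibition was measured against vehicle-treated controls.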

Assay [5] can be described thus: NCI Yeast Anticancer Drug Screen. Data for the bub3 strain (AID 167). The conditions noted are these: S. cerevisiae bub3 mutant strain, at 50.0 µM, active compounds read high. Summed up:
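Part of a panel of yeast mutants defective in DNA damage repair or cell cycle regulation. Each strain is grown with compound, and inhibition is calculated relative to solvent-treated cultures.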

Assay [6] can be described thus: NCI Yeast Anticancer Drug Screen. Data for the mlh1 rad18 strain (AID 175). The conditions noted are these: S. cerevisiae mlh1 rad18 strain growth inhibition; at 50.0 µM; active compounds read high. Summed up: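 Growth inhibition of the yeast strain was measured after compound exposure and expressed relative to vehicle-treated controls. The strain carries defined defects in DNA damage repair.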

For the molecule `CC1CC(c2ccccc2)Nc2nc3ccccc3n21` (stereo unspecified), the growth inhibition in assay [1] was 5.65%; in assay [2], 3.45%; in assay [3] it was -4.7%; in assay [4] it was 7.95%; in assay [5], 5.65%; in assay [6] it was -14.3%.
For `COc1ccc(-c2coc3c4c(c(CC=C(C)C)c(O)c3c2=O)OC(C)(C)C=C4)cc1OC`, the growth inhibition was 29.9% in assay [1]; 13.8% in assay [2]; 10.9% in assay [3]; 37.7% in assay [4]; 4.1% in assay [5]; 16.8% in assay [6].
For `COC(=O)c1c(-c2ccc(OC)c(OC)c2)cn(C)c1C`, the growth inhibition in assay [1] was 19.4%; in assay [2] it was 12.8%; in assay [3], 21%; in assay [4] it was -6.15%; in assay [5], 10.5%; in assay [6] it was 25.2%.
With `CN(C)Cc1[nH]c2ccccc2c1C(=O)c1ccccc1`, the growth inhibition was -4.55% in assay [1]; -8.85% in assay [2]; -12.2% in assay [3]; -18.7% in assay [4]; -25.5% in assay [5]; -25.6% in assay [6].
On to `OC1(c2ccccc2)C=C(c2ccccc2)C=C(c2ccccc2)O1` (stereo unspecified), for which the growth inhibition in assay [1] was -5.95%; in assay [2] it was 10.7%; in assay [3], -1.05%; in assay [4], 0.9%; in assay [5] it was 8.05%; in assay [6], -2.55%.
For the molecule `COC(=O)C(=O)c1c(C(=O)OC)nc2nnc(N)n2c1-c1ccc(OC)cc1`, the growth inhibition was -13.4% in assay [1]; 0.6% in assay [2]; -0.5% in assay [3]; -26.5% in assay [4]; 8.2% in assay [5]; -14.9% in assay [6].
In the case of `Cc1cc(-c2ccc(NC(=O)c3cccc([N+](=O)[O-])c3)c(C)c2)ccc1NC(=O)c1cccc([N+](=O)[O-])c1`, the growth inhibition in assay [1] is -19.2%; in assay [2], -26.7%; in assay [3], 0.25%; in assay [4], 15.3%; in assay [5] it was 0.7%; in assay [6], -14.3%.
For `COC(=O)CCBr`, the growth inhibition in assay [1] was -19.8%; in assay [2], 8.15%; in assay [3] it was 28.8%; in assay [4], -18.2%; in assay [5], -1.9%; in assay [6], 3.5%.
For the molecule `CCOc1ccccc1NC(=O)C(=O)C(/C(=N/N)C(=O)OC)c1nc2ccc([N+](=O)[O-])cc2[nH]c1=O` (stereo unspecified), the growth inhibition is 16.9% in assay [1]; -10% in assay [2]; 5.7% in assay [3]; 15.4% in assay [4]; -1.35% in assay [5]; 9.25% in assay [6].
In the case of `O=C(O)CC(O)(c1ccccc1C(=O)O)c1cccc2ccccc12` (stereo unspecified), the growth inhibition in assay [1] was -2.95%; in assay [2], -4.05%; in assay [3], 18.4%; in assay [4], 25.2%; in assay [5], -3.15%; in assay [6], 22.3%.
Turning to `COc1cccc(CN2C(=O)NC(C)(C)C2O)c1` (stereo unspecified), the growth inhibition was -12.2% in assay [1]; 28.4% in assay [2]; 10.3% in assay [3]; -5.75% in assay [4]; 11.6% in assay [5]; 10.2% in assay [6].
As for `NC(=O)CC[n+]1ccc(C(=O)O)cc1`, the growth inhibition in assay [1] is -21.8%; in assay [2], -31.7%; in assay [3], -6.1%; in assay [4], 0.4%; in assay [5], -25.1%; in assay [6], -5.05%.
For `CCCNC(=S)/N=C/c1c(O)cc(C)oc1=O`, the growth inhibition in assay [1] is -51.6%; in assay [2], -65.6%; in assay [3], -24.2%; in assay [4], -0.3%; in assay [5], -18.5%; in assay [6], -42.2%.
For the molecule `Nc1cc2c(cc1Br)-c1ccc(Cl)cc1C2=O`, the growth inhibition was 1.2% in assay [1]; 5% in assay [2]; 7.3% in assay [3]; -54.4% in assay [4]; 0% in assay [5]; -0.5% in assay [6].
Consider `COC(=O)[C@H]1C=C[C@@H](C)n2c(=O)c3ccccc3c(=O)n21`, for which the growth inhibition in assay [1] is -9%; in assay [2], 15.4%; in assay [3], -1.4%; in assay [4] it was -9.75%; in assay [5], -19.1%; in assay [6], -6.8%.
On to `N/N=C/c1cccn1-c1ccccc1Cl`, for which the growth inhibition in assay [1] is 33.8%; in assay [2], 15.3%; in assay [3] it was 26.9%; in assay [4], 0.35%; in assay [5], 28.2%; in assay [6] it was 14.8%.
With `CC(C)Sc1nc(NC(=O)N(C)N=O)cc(=O)[nH]1`, the growth inhibition in assay [1] was -3.4%; in assay [2] it was -3.45%; in assay [3], 19.6%; in assay [4], 27.5%; in assay [5] it was -9.95%; in assay [6] it was -32.1%.
Regarding `Cc1ccc(C(C)C)cc1NC(=O)NCCCl`, the growth inhibition in assay [1] was -9.8%; in assay [2] it was 10.6%; in assay [3], 2.8%; in assay [4] it was -33.3%; in assay [5], -9.6%; in assay [6], -6.4%.
`COC1=NN2C(OC)(c3ccccc3)c3c(-c4ccccc4)sc(-c4ccccc4)c3C2(c2ccccc2)S1` (stereo unspecified): the growth inhibition in assay [1] is 29.4%; in assay [2] it was 2.1%; in assay [3], 5.15%; in assay [4], 37.6%; in assay [5], 1.9%; in assay [6], 5.5%.
Consider `COc1ccc(C2=C(Cl)c3cc(OC)c(OC)cc3C2Cl)cc1OC` (stereo unspecified), for which the growth inhibition in assay [1] is 41.5%; in assay [2], 18.6%; in assay [3], 21.9%; in assay [4] it was 26.9%; in assay [5] it was -6.15%; in assay [6], 17.4%.
Consider `Nc1nc(I)nc2c1ncn2C1OC(COS(N)(=O)=O)C(O)C1O` (stereo unspecified), for which the growth inhibition is 67% in assay [1]; 67.5% in assay [2]; 40.9% in assay [3]; 63.6% in assay [4]; 43.9% in assay [5]; 78.3% (active) in assay [6].
